Screening data from PubChem.
ELG1 repair inh: qHTS screen for small molecules that inhibit ELG1-dependent DNA repair in human embryonic kidney (HEK293T) cells expressing luciferase-tagged ELG1 | HEK293T ELG1-luciferase reporter, luminescence, 16 h; DNA damage induced by 5-fluorouridine | Potency, µM (doses to about 46.1 µM), for the others: at the highest dose activity change, negative = inhibition, actives largely listed as inhibitors | actives 2.3% (n = 330,000) | AID 504467, 2011; also: % is scaled to controls: 0 for no effect and ±100 for the full control effect; nearly all actives have a fitted effect of over 55% in size
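In this reporter screen, reduction of luminescence relative to DMSO vehicle indicated activity. Compounds and 5-fluorouridine were added together to 2,000 cells per well, incubated for 16 hr at 37 °C, then developed with ONE-Glo.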
Gal4-VP16 FLuc: VP16 counterscreen qHTS for inhibitors of ROR gamma transcriptional activity | actives 3.5% (n = 310,000) | Potency, µM (top dose mostly 53.6 µM), inactives show at the top dose activity, negative = inhibition, hits mostly inhibitors | Drosophila S2 Gal4-VP16 UAS-luciferase, luminescence, 20 h;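 also: Gal4-VP16 expression switched on by copper sulfate through the metallothionein promoter; % is scaled to controls: 0 for no effect and ±100 for the full control effect; nearly all actives have a fitted effect of over 50% in size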
MCF10A rerep: A quantitative high throughput screen for small molecules that induce DNA re-replication in MCF 10a normal breast cells; MCF 10A DNA re-replication, Hoechst nuclear intensity, 48 h; Potency, µM (series often up to 46.1 µM), without a hit: at the top dose activity, positive = re-replication, most hits filed as activators; actives 2.9% (n = 350,000); AID 624296, 2012; also: % of control where 0% means no effect; nearly all actives have a fitted effect of over 50% in size
SW480 rerep: A quantitative high throughput screen for small molecules that induce DNA re-replication in SW480 colon adenocarcinoma cells; SW480 DNA re-replication, Hoechst DNA content imaging, 48 h; Potency, µM (series often up to 46.1 µM), inactives show at the top dose re-replication activation, actives largely listed as activators; actives 1.8% (n = 340,000); also: % of control where 0% means no effect; nearly all actives have a fitted effect of over 55% in size
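DNA re-replication was detected as more nuclei of elevated Hoechst intensity after 48 hr exposure to compound (23 nL pinned per well of 250 cells).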
RORg inh: qHTS for inhibitors of ROR gamma transcriptional activity | Nuclear receptor ROR-gamma (Mus musculus), P51450 | Drosophila S2 Gal4-RORgamma UAS-luciferase reporter, 20 h | Potency, µM (top dose mostly 53.6 µM), without a hit: at the top dose activity change, negative = inhibition, hits mostly inhibitors | actives 5.4% (n = 310,000); also: % is scaled to controls: 0 for no effect and ±100 for the full control effect; nearly all actives have a fitted effect of over 60% in size
Target sequence (P51450 whole entry, looked up, the tested form may be a part): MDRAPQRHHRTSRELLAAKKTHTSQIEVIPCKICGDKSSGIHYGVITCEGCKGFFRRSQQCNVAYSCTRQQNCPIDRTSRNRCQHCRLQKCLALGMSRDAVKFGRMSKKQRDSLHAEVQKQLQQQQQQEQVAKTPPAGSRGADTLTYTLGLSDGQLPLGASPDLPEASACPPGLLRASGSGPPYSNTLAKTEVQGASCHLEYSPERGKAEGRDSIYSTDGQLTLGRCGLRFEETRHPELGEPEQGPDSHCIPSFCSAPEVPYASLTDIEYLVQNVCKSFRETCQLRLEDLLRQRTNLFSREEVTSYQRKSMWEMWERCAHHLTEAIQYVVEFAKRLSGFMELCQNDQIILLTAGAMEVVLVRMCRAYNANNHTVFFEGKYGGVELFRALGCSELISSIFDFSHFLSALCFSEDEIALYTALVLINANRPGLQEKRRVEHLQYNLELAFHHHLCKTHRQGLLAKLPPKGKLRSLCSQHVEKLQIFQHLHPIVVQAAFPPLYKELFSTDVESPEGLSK
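Stably transfected Drosophila Schneider cells are the test system, with ROR gamma fused to Gal4 and luciferase under UAS control; luminescence is read after 20 hr of 700 uM copper sulfate induction at ambient temperature.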
Numbers without * were called inactive; ? = inconclusive; nt = no result given; [ ] = dose if it differs, or a comment. A selection: hits, their analogues and other compounds. The true share with any hit is near 10%. Calls follow the shape of the dose curve; as a rule, active = well fitted curve in the direction sought with a large enough effect; inconclusive = small, poorly fitted or top-dose-only effect, or another doubt; inactive = no such curve, though single readings can be large; an effect the other way counts as inactive or inconclusive. Potency is read from the fitted curve at half-maximal effect.

SMILES | ELG1 repair inh | Gal4-VP16 FLuc | MCF10A rerep | SW480 rerep | RORg inh
CC1=C(C(=O)N2CCN(c3cc(C)ccc3C)CC2)C2(CCC(C)CC2)OC1=O (centres undefined) | 16% | -4% | 4% | 0% | 5%
COc1cccc(CCNC(=O)C2CCCN(c3ncnc4c3nc3n4CCCCC3)C2)c1OC (centres undefined) | 7.3µM* | -5% | 9% | ? | -3%
O=C(CSc1cc(Cl)ccc1Cl)NC1CCCc2ccccc21 (centres undefined) | 1% | ? | ? | ? | ?
CC(C)NC(=S)N=Nc1c(O)[nH]c2ccc(C(C)C)cc12 | -25% | 4.5µM* | 4% | -40% | 5µM*
O=C(/C=C/Nc1ccccc1)c1ccc(Cl)cc1Cl | ? | ? | 23% | 0% | ?
O=C(Nc1ccc(S(=O)(=O)Nc2ncccn2)cc1)c1ccc(S(=O)(=O)N2CCCC2)cc1 | ? | -5% | -3% | 9% | 13µM*
c1ccc(CCC2CCCCN2Cc2cn[nH]c2-c2cc3ccccc3o2)nc1 (centres undefined) | -4% | -3% | ? | -1% | 32%
COc1ccc(CCCC(=O)NCc2ccccc2)cc1C | -2% | 8% | 8.2µM* | ? | 6%
N#Cc1c(Nc2ccccc2)s[nH]c1=O | 13% | 11µM* | ? | ? | ?
Cc1cc(C(=O)COC(=O)c2cc(Cl)c(O)c(Cl)c2)c(C)n1C | ? | nt | 3% | -6% | nt
O=C(Nc1ccccc1)c1nnsc1S(=O)c1ccc(Cl)cc1 (centres undefined) | 18% | 4.5µM* | ? | 23µM* | 16µM*
S=c1[nH]nc(-c2ccccn2)n1/N=C/c1ccc(-c2ccccc2Br)o1 | ? | 0% | ? | -15% | 10µM*
NC(=O)c1c(NC(=O)c2ccc([N+](=O)[O-])o2)sc2c1CCCC2 | -7% | -12% | 2.6µM* | 1.5µM* | -32%
CC(C)Cn1c(-c2cccc(S(=O)(=O)N3CCOCC3)c2)n[nH]c1=S | 11% | nt | 2% | -8% | nt
CCC(C)NS(=O)(=O)c1ccc(S(=O)(=O)N(CC(=O)Nc2ccccc2)Cc2ccco2)cc1 (centres undefined) | 18µM* | -19% | 15% | -10% | -19%
Cc1cc(C)c2c(N)c(S(=O)(=O)c3ccccc3)sc2n1 | ? | ? | ? | 2% | 1%
Nc1nonc1-n1nnc(C(=O)N/N=C/c2cccs2)c1CSc1ccccc1 | 6% | 5µM* | ? | ? | ?
Cn1c(SCC(=O)N/N=C/c2cc([N+](=O)[O-])ccc2O)nnc1-c1ccccc1 | 9.2µM* | -11% | 3% | ? | -26%
O=C(NC(=S)Nc1ccccc1N1CCCC1)c1ccc(F)cc1 | -10% | -64% | ? | 1% | 1.6µM*
O=C(O)C1Cc2[nH]cnc2C(c2ccccc2O)N1 (centres undefined) | 15% | -4% | 1% | -10% | -5%
N#CCCN(C(=S)Nc1ccc(S(=O)(=O)N2CCOCC2)cc1)c1ccccc1F | -1% | nt | 5% | 10% | nt
COc1ccc(OC)c(/C=C/c2ccnc3ccccc23)c1 | nt | nt | 5.2µM* | 12µM* | nt
O=C(/C=C/c1ccc(F)cc1)NC(=S)N1CCCCC1c1cccnc1 (centres undefined) | 11% | ? | -1% | ? | 5µM*
Cc1nc(NNC(=O)c2ccc([N+](=O)[O-])cc2)cc(-c2ccccc2)n1 | 10% | 7.9µM* | 0% | -1% | 2.2µM*
Cc1ccc(C(C)C)c(OCc2ccc(-c3nnco3)cc2)c1 | ? | ? | 23µM* | 9% | 4µM*
SMILES | ELG1 repair inh | Gal4-VP16 FLuc | MCF10A rerep | SW480 rerep | RORg inh
CN(C(=S)Nc1ccc(F)cc1)C1(c2ccccc2Cl)CCCCC1=O (centres undefined) | 0% | -4% | ? | ? | 8.9µM*
COCCN1CC(C(=O)NCc2ccccc2-n2ccnc2C)CCC1=O (centres undefined) | -9% | 2% | 1% | -3% | 4%
O=c1cc(-c2ccccc2)[nH]n1-c1ccc([N+](=O)[O-])cc1 | ? | ? | 15µM* | 23% | ?
COC(=O)C1=C(C)NC(C)=C(C(=O)OC(C)(C)CN(C)CCC(c2ccccc2)c2ccccc2)C1c1cccc([N+](=O)[O-])c1 (centres undefined) | nt | ? | 15% | 12µM* | ?
O=C(Nc1ccc(Oc2cccc(C(F)(F)F)c2)nc1)c1cccs1 | ? | -3% | ? | 28% | 23%
Cc1cc(Br)ccc1NC(=O)CN(C)C(=O)C1=COCCO1 | 12% | nt | 6% | 0% | nt
CCCNC(=O)C(Cc1ccccc1F)NC(=O)c1ccccn1 (centres undefined) | 12% | nt | -7% | -3% | nt
Cc1cccc(C2=NN(c3ccc(Br)cc3)[C@@H](C(=O)N3CCOC3=O)[C@@H]2c2ccccc2)c1 | 9% | -18%[40.7 µM] | 1.5µM* | ? | 19%[40.7 µM]
Nc1ccccc1SCC(=O)N1CCc2ccccc21 | ? | 13% | 1% | -1% | 23%
CCn1nc(C(=O)NCC(c2cccs2)N2CCOCC2)c2ccccc2c1=O (centres undefined) | -2% | 0% | 19% | 2% | 8%
Cc1ccc(NC(=S)Nc2cccc3cnccc23)cc1C | -22% | 3.2µM* | -3% | -5% | ?
C=CCNC(=S)N/N=C(\C)c1cc(OC)c(OC)c(OC)c1 | -8% | 4.5µM* | -8% | -13% | 2µM*
O=CC1=C(N2CCOCC2)/C(=C/c2ccc(Cl)cc2)CC1 | ? | -10% | 12% | -32% | -20%
Cc1cccc(NC(=O)c2cc(-c3cccnc3)nc3c(C)cccc23)n1 | -6% | 7% | 16µM* | 2% | 28%
CN=c1scc(-c2ccc(F)cc2)n1/N=C/c1ccc(O)c(O)c1 | ? | 0.79µM* | ? | 15µM* | 0.11µM*
O=C(NCc1nnc(SCC(=O)N2CCCCC2)o1)c1c(F)cccc1Cl | -2% | 3% | 1% | -4% | 6%
CCOC(=O)c1cc(CC)sc1NC(=O)c1ccc([N+](=O)[O-])c(N2CCOCC2)c1 | 19% | 5% | -3% | -4% | -4%
COc1ccc(NC(=O)Cn2nnc(C(=O)NCCc3ccc(OC)c(OC)c3)c2N)c(OC)c1 | 6% | -1% | 4% | -5% | -9%
N#Cc1ccccc1NC(=O)CNc1ccc(Cl)c(C(F)(F)F)c1 | -21% | 11µM* | -1% | nt | ?
Cc1[nH]c2ccccc2c1C(=O)/C=C\c1ccccc1Cl | ? | -3% | ? | ? | 13µM*
Cc1ccc(C)c(S(=O)(=O)Nc2ccc3cn[nH]c3c2)c1 | -3% | nt | 1% | 0% | nt
Cc1cc2ncc(C(N)=O)cn2n1 | 3% | 2% | 29% | 4.1µM* | 1%
Cc1nc2ccccc2cc1OCc1ccc(Cl)cc1 | ? | 3.5µM* | ? | 1% | ?
COc1ccc(NC(=S)NN2CCN(C)CC2)cc1 | 2% | -6% | -8% | -6%[9.22 µM] | -3%
